Design in all cases: scale not given: direction of the effect not stated beside the values
The target of experiment [1] is Protein translocase subunit SecA (Escherichia coli (strain K12)) (UniProt P10408). Kind of experiment: Assay to Identify E. coli SecA ATPase Inhibitors. Conditions: 30 µM. The experiment is classed as functional.
Experiment [2] addresses T1, Ubiquitin-activating enzyme e1, putative (Leishmania donovani (strain BPK282A1)) (UniProt E9BSI1).
T1 sequence (whole entry): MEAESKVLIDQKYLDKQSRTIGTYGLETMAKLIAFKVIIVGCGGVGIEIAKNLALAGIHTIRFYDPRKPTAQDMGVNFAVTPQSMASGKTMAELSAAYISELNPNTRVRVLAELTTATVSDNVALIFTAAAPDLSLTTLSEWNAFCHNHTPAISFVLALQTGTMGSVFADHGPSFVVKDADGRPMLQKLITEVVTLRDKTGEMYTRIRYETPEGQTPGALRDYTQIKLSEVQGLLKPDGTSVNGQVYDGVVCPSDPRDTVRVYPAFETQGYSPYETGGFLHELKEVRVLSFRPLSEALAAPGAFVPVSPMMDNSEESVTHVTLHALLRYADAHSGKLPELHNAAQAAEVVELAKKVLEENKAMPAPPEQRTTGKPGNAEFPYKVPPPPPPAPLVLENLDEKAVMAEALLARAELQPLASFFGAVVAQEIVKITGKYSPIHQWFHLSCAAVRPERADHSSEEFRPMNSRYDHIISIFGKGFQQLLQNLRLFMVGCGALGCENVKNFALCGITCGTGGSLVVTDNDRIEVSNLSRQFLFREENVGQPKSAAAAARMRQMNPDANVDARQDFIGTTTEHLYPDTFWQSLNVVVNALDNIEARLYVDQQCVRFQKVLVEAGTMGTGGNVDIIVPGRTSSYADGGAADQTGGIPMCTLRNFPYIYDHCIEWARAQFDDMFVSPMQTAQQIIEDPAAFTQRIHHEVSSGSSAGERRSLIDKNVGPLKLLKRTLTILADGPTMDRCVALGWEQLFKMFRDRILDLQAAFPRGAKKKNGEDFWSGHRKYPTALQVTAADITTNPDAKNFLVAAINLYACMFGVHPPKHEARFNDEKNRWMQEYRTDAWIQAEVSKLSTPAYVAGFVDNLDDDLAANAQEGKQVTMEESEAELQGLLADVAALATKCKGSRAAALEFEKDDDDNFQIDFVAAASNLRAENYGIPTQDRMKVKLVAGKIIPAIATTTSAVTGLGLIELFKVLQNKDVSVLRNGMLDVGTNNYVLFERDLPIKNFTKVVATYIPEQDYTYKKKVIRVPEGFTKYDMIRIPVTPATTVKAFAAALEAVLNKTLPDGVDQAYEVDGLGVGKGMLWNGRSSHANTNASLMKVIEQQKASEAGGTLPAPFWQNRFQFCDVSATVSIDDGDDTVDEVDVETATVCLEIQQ
The experiment in a line: Leishmania donovani Ubiquitin Activating Enzyme (LdE1). Conditions: 30 µM. Type of experiment: functional.

The target in experiment [3] is AMP-activated protein kinase, AMPK (Homo sapiens) (UniProt P54646+O43741+P54619+Q9UGJ0+Q9Y478+Q13131+Q9UGI9). The experiment in a line: AMP-dependent Kinase enzyme assay. An in vitro enzyme assay that detects ADP turnover that is directly proportional to AMPK activity. This uses naive AMPK that is activated during the assay with MK-8722. Type of experiment: functional. The following applies: 30 µM.

Experiment [4] addresses Sialic acid-binding Ig-like lectin 9 (Homo sapiens) (UniProt Q9Y336). The experiment in a line: Hs-Siglec9 ALPHAscreen SOP 20170721. The following applies: 10 µM. For orientation: Alpha assays give light when donor and acceptor beads are brought close together.
Experiment [5] has as its system Trypanosoma cruzi. Kind of experiment: Trypanosoma cruzi phosphomannomutase and mannose-1-phosphate guanylyltransferase assay. Type of experiment: functional. Conditions: 10 µM.
Experiment [6] deals with T2, Arginase-2, mitochondrial (Homo sapiens) (UniProt P78540).
T2 sequence (whole entry): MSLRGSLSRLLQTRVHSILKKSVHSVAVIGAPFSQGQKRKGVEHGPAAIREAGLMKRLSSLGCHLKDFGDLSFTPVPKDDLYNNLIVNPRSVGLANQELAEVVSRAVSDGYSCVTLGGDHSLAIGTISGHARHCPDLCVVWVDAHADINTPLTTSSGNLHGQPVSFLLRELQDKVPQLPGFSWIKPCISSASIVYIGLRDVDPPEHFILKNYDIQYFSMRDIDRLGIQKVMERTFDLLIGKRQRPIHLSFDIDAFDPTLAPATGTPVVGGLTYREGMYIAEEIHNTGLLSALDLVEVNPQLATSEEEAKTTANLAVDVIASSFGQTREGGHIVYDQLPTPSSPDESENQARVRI
The experiment in a line: in vitro enzyme assay to detect the production of urea directly proportional to the activity of Arginase II. Note: in the data most compounds retested in dose-response had high values. The experiment is classed as functional. The following applies: 33.3 µM.

Experiment [7] addresses T3, Proteasome subunit beta (Trypanosoma cruzi) (UniProt O96673).
T3 sequence (whole entry): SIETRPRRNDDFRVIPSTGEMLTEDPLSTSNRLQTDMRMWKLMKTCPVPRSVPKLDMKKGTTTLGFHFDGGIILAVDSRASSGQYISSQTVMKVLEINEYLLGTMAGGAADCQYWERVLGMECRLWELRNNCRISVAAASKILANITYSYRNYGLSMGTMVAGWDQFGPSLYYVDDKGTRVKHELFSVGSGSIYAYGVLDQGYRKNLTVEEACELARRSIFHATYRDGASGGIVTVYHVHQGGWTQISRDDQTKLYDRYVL
Kind of experiment: Trypanosoma cruzi proteasome chymotrypsin-like activity (TcProtChymo) assay. Note: in the data most compounds retested in dose-response had high values. The experiment is classed as functional. Conditions: 9.37 µM.

For experiment [8], the species on record is Homo sapiens. Kind of experiment: To identify inhibition of the IFN signalling (Jak-Stat) pathway via expression of an eGFP reporter gene under the control of an IFN-stimulated response element (ISRE) containing MxA promoter. Type of experiment: functional. Conditions: 30 µM.
Experiment [9] concerns the target T4, Tyrosyl-tRNA synthetase, putative (Trypanosoma cruzi (strain CL Brener)) (UniProt Q4DSP6).
T4 sequence (whole entry): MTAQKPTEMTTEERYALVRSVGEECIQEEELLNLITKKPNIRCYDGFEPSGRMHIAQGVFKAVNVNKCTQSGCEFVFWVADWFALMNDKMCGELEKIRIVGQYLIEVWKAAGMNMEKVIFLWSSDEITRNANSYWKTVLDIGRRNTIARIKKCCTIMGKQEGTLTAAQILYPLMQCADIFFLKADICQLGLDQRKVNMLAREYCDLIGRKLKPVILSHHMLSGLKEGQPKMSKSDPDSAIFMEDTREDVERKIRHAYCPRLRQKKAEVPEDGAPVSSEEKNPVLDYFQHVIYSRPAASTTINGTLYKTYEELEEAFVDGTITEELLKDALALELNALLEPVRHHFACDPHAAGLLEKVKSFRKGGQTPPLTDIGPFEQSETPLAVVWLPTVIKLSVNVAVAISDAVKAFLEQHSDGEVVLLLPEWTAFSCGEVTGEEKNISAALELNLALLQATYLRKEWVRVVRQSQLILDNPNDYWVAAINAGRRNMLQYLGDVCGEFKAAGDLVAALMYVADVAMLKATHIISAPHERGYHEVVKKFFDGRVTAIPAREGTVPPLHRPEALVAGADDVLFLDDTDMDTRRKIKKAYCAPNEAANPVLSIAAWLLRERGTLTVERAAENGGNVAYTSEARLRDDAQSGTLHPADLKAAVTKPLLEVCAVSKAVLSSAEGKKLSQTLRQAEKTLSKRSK
The experiment in a line: Trypanosoma cruzi tyrosyl tRNA synthetase (TcYRS) _High Tyrosine SOP. Note: in the data most compounds retested in dose-response had high values. Type of experiment: functional. The following applies: 30 µM.

The target in experiment [10] is T4, Tyrosyl-tRNA synthetase, putative (Trypanosoma cruzi (strain CL Brener)). The experiment in a line: Trypanosoma cruzi tyrosyl tRNA synthetase (TcYRS) SOP. Type of experiment: functional. The following applies: 30 µM.
Experiment [11] deals with Chromo domain-containing protein 1 (Saccharomyces cerevisiae (strain ATCC 204508 / S288c) (Baker's yeast)) (UniProt P32657). The experiment in a line: ScCHD-1 Enzyme Inhibition Assay. Note: in the data most compounds retested in dose-response had high values. The experiment is classed as functional. The following applies: 30 µM.

Molecules are shown by their SMILES. For some of these results: Results with a measured potency or affinity are listed apart.

Sequence of Sialic acid-binding Ig-like lectin 9 (Homo sapiens) (Q9Y336 whole entry): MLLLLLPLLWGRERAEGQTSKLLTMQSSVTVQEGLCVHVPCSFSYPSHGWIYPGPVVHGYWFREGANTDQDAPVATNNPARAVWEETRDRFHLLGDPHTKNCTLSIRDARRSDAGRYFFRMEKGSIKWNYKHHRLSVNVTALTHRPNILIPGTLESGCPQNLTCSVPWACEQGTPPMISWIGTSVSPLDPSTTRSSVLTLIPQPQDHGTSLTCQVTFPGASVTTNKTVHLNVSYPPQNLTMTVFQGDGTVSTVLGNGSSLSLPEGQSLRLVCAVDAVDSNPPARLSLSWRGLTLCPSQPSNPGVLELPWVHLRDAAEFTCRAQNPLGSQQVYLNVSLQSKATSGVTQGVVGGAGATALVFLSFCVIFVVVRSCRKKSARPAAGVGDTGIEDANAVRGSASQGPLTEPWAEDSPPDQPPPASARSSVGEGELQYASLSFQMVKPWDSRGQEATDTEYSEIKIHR
Sequence of Chromo domain-containing protein 1 (Saccharomyces cerevisiae (strain ATCC 204508 / S288c) (Baker's yeast)) (P32657 whole entry, the tested form may be a part): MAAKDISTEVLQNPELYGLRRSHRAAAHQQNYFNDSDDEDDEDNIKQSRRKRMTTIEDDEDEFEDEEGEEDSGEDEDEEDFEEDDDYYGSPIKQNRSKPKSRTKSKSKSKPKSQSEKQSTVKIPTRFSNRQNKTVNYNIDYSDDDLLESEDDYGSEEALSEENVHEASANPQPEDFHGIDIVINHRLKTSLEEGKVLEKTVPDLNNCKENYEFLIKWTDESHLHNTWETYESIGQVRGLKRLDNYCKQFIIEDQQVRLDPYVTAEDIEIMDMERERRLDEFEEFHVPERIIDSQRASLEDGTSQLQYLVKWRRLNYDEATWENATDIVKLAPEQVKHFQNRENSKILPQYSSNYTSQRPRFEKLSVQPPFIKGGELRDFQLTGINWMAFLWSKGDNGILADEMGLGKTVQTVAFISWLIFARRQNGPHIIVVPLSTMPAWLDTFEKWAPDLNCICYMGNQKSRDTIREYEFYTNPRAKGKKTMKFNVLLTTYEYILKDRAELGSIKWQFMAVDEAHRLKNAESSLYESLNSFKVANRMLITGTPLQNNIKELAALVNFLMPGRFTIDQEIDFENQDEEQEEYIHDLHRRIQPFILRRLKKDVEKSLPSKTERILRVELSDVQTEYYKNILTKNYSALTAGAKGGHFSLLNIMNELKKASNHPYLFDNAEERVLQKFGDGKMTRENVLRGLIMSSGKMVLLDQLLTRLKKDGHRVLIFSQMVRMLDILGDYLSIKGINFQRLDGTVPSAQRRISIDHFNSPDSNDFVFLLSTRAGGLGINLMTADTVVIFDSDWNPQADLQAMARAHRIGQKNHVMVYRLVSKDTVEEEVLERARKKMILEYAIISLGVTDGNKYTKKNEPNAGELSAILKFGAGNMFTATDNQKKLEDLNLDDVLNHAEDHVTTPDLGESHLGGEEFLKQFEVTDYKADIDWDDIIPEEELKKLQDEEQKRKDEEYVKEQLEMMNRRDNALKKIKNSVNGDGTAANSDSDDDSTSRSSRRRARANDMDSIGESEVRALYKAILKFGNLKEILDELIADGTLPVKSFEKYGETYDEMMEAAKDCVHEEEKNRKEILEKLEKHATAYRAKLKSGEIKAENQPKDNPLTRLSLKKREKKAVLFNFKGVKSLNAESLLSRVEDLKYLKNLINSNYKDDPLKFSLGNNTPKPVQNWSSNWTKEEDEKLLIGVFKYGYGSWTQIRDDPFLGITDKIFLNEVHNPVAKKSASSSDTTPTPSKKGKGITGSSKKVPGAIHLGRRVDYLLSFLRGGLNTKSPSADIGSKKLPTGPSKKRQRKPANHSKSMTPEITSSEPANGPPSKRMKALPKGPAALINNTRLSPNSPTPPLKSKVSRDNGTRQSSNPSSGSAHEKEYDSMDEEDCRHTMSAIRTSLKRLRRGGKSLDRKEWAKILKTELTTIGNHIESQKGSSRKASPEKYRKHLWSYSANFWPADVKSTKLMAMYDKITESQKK
Sequence of Protein translocase subunit SecA (Escherichia coli (strain K12)) (P10408 whole entry): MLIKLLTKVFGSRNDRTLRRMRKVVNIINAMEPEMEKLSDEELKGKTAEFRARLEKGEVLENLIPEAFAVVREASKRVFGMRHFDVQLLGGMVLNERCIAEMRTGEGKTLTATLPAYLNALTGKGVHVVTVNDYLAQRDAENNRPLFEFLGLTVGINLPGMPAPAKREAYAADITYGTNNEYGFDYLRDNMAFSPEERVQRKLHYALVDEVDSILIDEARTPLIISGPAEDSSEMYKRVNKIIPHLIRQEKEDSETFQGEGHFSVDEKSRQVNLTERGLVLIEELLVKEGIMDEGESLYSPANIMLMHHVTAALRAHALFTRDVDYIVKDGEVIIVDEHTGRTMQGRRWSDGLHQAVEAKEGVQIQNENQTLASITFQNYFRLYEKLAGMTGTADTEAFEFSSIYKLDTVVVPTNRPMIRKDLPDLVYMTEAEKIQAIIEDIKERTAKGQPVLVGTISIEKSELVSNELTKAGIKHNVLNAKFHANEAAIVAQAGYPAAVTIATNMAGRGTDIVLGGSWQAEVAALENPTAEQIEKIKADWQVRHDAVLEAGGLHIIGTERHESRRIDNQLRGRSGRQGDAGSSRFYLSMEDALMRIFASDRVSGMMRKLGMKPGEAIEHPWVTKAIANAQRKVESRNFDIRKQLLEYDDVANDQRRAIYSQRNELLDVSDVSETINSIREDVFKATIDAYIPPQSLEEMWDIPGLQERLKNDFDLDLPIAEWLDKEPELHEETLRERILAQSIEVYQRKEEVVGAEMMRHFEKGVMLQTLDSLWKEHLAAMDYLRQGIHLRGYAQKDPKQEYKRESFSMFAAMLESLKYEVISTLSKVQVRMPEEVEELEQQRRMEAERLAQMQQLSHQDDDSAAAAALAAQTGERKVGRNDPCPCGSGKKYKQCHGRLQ

As for `c1ccc(-c2noc(CN3CCC(c4ccn[nH]4)CC3)n2)cc1`, the Percent Effect in experiment [1] was 1.64%; in [2], -8.11%; in experiment [3] it was -9.82%; in experiment [4] it was 9.87%; in experiment [5], 3.09%; in experiment [6], 26.2%. The Percent Effect in experiment [7] was 21.9%; in experiment [8] it was -10.4%; in experiment [9], 4.76%; in experiment [10], 14.6%; in [11], -1.3%.

`C[C@@H]1CN(C(=O)c2ccsc2)C[C@]12CCN(c1ccsc1)C2=O`: the Percent Effect is -3.14% in experiment [1]; 0% in [2]; 13.8% in experiment [3]; -0.135% in [4]; -3.54% in experiment [5]; -1.63% in experiment [6]. The Percent Effect in experiment [7] was found to be 2.91%; in experiment [8], 5.8%; in experiment [9], 5.32%; in experiment [10] it was 3.85%; in [11], 0.408%.

Take `CO[C@H]1CCN(S(=O)(=O)c2cn(C)cn2)[C@H]1Cc1cccnc1`: the Percent Effect in experiment [1] was -3.74%; in experiment [2] it was 8%; in experiment [3] it was -3.32%; in experiment [4], -5.55%; in [5] it was 6.37%; in experiment [6], -49.6%. Moreover, the Percent Effect in [7] was 7.86%; in experiment [8] it was -0.203%; in [9] it was 3.12%; in experiment [10] it was 15%; in experiment [11], -9.19%.

As for `O[C@H]1CCN(Cc2ccoc2)[C@H]1Cc1cccnc1`, the Percent Effect in experiment [1] is -6.91%; in [2], 0%; in experiment [3], 3.99%; in experiment [4], -6.85%; in experiment [5] it was -1.16%; in experiment [6] it was -54.7%. For the same compound, the Percent Effect was 5.47% in experiment [7]; 13.5% in experiment [8]; 4.17% in experiment [9]; 2.5% in [10]; -9.55% in [11].

As to `Cc1nc(C)n(CC2CCCCN2CC(=O)Nc2cccnc2)n1` (stereo unspecified), the Percent Effect is -1.75% in [1]; 4.17% in experiment [2]; -8.52% in experiment [3]; 22% in experiment [4]; 3.98% in [5]; 9.71% in experiment [6]. Moreover, the Percent Effect in experiment [7] was 8.25%; in experiment [8], -0.793%; in [9], 5.26%; in experiment [10] it was 10.3%; in experiment [11], -2.02%.

With `O=C(NCC(O)c1cccc(F)c1)c1cccnc1O` (stereo unspecified), the Percent Effect was -5.99% in [1]; 16.4% in experiment [2]; -2.16% in experiment [3]; 7.14% in experiment [4]; 9.52% in experiment [5]; -4.79% in experiment [6]. Further, the Percent Effect in [7] is 5.05%; in [8], 7.58%; in experiment [9] it was 7.29%; in experiment [10], 13.6%; in experiment [11] it was -7.57%.

In the case of `NCC(c1ccccc1)N1CCc2sccc2C1` (stereo unspecified), the Percent Effect in [1] is -1.09%; in experiment [2] it was 7.89%; in [3], -9.46%; in experiment [4], -3.01%; in [5] it was -3.41%; in [6] it was -5.92%. Besides, the Percent Effect in experiment [7] is 17.6%; in experiment [8] it was 5.62%; in [9] it was 8.51%; in experiment [10], 18.2%; in [11] it was -3.07%.

Take `Cc1nc(C)n(CC2CCCN(CCc3ccccn3)C2)n1` (stereo unspecified): the Percent Effect is -8.02% in experiment [1]; 13.9% in [2]; -5.61% in [3]; -6.83% in experiment [4]; 2.36% in experiment [5]; -1.07% in experiment [6]. The Percent Effect in [7] is 1.2%; in experiment [8] it was 3.25%; in [9], 3.12%; in experiment [10], 15.2%; in experiment [11], -36.4%.

On to `CSc1ncc(C(=O)N2C[C@H]3CC[C@@H]2CN(Cc2ccccc2)C3)cn1`, for which the Percent Effect in [1] was 0.697%; in experiment [2] it was 2.74%; in [3] it was 22.7%; in [4], -2.06%; in experiment [5], -6.66%; in [6], 2.27%. Moreover, the Percent Effect in experiment [7] is 11%; in [8], 4.63%; in [9], 6.45%; in experiment [10] it was 10%; in experiment [11] it was 0.291%.

On to `CCN(CC)c1ccc(NS(=O)(=O)c2cnn(C)c2)cn1`, for which the Percent Effect is -1.96% in experiment [1]; 16.4% in experiment [2]; -5.27% in experiment [3]; 6.69% in experiment [4]; 8.33% in [5]; -6.39% in experiment [6]. In addition, the Percent Effect in experiment [7] is 8.48%; in [8] it was 0.142%; in [9], 6.25%; in [10] it was 13.6%; in experiment [11], -5.08%.

Take `Cc1cc(C)n(CC2CCCN2C(=O)c2ccc3c(c2)nnn3C)n1` (stereo unspecified): the Percent Effect in [1] is -3.73%; in experiment [2], 8.22%; in experiment [3] it was -3.73%; in experiment [4], -4.94%; in experiment [5] it was -2.94%; in [6], 7.27%. Moreover, the Percent Effect was 14.9% in experiment [7]; -9.03% in experiment [8]; 3.23% in experiment [9]; 7.5% in experiment [10]; -4.89% in [11].

Values taken from ChEMBL document CHEMBL3988442, “University of Dundee, Small-Polar-MMV Screening Library” (2021).
